Records with an inconclusive call do not appear. Activity calls are given as the source filed them. Calls come from the whole dose curve; as a rule, active = well fitted curve in the direction sought with a large enough effect; inconclusive = small, poorly fitted or top-dose-only effect, or another doubt; inactive = no such curve, though single readings can be large; an effect the other way counts as inactive or inconclusive.
Assays:
[1] = molecular target: Cellular tumor antigen p53 (Homo sapiens) (UniProt P04637); experiment: Primary qHTS for small molecule compounds that upregulate eGFP-tagged delta133p53alpha (in N-terminal) cells. (AID 2060322); settings: NCI-H358 eGFP-delta133p53alpha fluorescence, 24 h; activation: stronger effect = higher value;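 note: cells pre-induced with doxycycline then dosed without doxycycline; series mostly up to about 56 µM; 0% = DMSO vehicle and 100% = reference activator; nearly all actives have a fitted effect of over 75% in size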
Outline: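 NCI-H358 cells pre-induced 24 h with 10 ng/ml doxycycline for eGFP-delta133p53alpha, plated dox-free and exposed 24 h at 37C to titrated compounds. Fixed, Hoechst-stained; gated GFP peak intensity by laser scanning cytometry, normalized to DMSO (0%) and 57.5 uM 5-azacytidine (100%).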

[2] = molecular target: Aldehyde dehydrogenase, mitochondrial (Homo sapiens) (UniProt P05091); experiment: qHTS for Inhibitors of the Aldehyde Dehydrogenase Family (ALDH2) Primary screen (AID 2061308);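 note: plate controls were vehicle for no effect and reference inhibitor for full effect; nearly all actives have a fitted effect of over 55% in size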
[3] = molecular target: Retinaldehyde dehydrogenase 3 (Homo sapiens) (UniProt P47895); experiment: qHTS for Inhibitors of the Aldehyde Dehydrogenase Family (ALDH1A3) Primary screen (AID 2061315);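 note: plate controls were DMSO vehicle for no effect and reference inhibitor for full effect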

Sequence of Cellular tumor antigen p53 (Homo sapiens) (P04637 whole entry, looked up): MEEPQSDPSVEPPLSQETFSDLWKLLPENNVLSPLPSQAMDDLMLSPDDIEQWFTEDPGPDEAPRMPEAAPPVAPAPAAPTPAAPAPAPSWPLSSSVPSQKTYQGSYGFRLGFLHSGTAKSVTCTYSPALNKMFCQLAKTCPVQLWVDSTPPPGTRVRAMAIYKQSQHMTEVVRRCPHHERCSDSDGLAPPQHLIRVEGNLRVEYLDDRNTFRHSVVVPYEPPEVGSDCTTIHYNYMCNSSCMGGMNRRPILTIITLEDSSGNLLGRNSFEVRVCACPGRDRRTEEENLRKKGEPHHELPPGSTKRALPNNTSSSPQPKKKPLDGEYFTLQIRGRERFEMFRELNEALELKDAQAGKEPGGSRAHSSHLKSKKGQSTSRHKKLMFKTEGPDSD

C=C[C@@]12COC(=O)C(=C)[C@@H]1[C@@H](O)[C@H](C(=C)C(=O)OC)[C@@H](O)C2
inactive: activation [1] -7.63% | Potency [2] | Potency [3]

COc1ccc(C(OC2OC(CO)C(O)C(O)C2O)C(C)O)cc1 (stereo not given)
inactive: activation [1] 9.82% | Potency [2] | Potency [3]

C[C@H](O)[C@H](O)/C=C/c1cccc(O)c1CO
inactive: activation [1] -15.3% | Potency [2] | Potency [3]

CNCCN1CCC(c2cc(CN(C)C(=O)c3cccc(Oc4ccccc4)c3)ccn2)CC1
inactive: activation [1] -4.33% | Potency [2] | Potency [3]

C[C@@H]1CC[C@]2(C(=O)O[C@@H]3O[C@H](CO[C@@H]4O[C@H](CO)[C@@H](O[C@@H]5O[C@@H](C)[C@H](O)[C@@H](O)[C@H]5O)[C@H](O)[C@H]4O)[C@@H](O)[C@H](O)[C@H]3O)CC[C@]3(C)C(=CCC4[C@@]5(C)C[C@@H](O)[C@H](O)[C@@](C)(CO)C5CC[C@]43C)C2[C@H]1C (stereo not given in full)
inactive: activation [1] -19.6% | Potency [2] | Potency [3]

CCOc1cn(-c2ccc(F)cc2C)nc1C(=O)Nc1ccc(Oc2ccnc3cc(OC)c(OC)cc23)c(F)c1
inactive: activation [1] 12.5% | Potency [2] | Potency [3]

CC(C)=CCC(O)[C@](C)(O)C1[C@H](O)C[C@@]2(C)C3CC=C4C(C[C@H](O)[C@@H](O[C@@H]5O[C@H](CO)[C@@H](O)[C@H](O)[C@H]5O)C4(C)C)[C@]3(C)C(=O)C[C@]12C (stereo not given in full)
inactive: activation [1] 10.7% | Potency [2] | Potency [3]

CC(=O)NC(C(=O)OC1CCC(C)(C)C2CC=C3C(=O)OCC3C12C)C(C)C (stereo not given)
inactive: activation [1] 9.16% | Potency [2] | Potency [3]

C=C1C(=O)O[C@@H]2C[C@H](C)[C@@]3(O)C=C(C(C)=O)[C@]4(CC3C[C@H]12)C(=O)O[C@H]1C[C@@H](C)C(CCC(C)=O)=CC[C@H]14 (stereo not given in full)
inactive: activation [1] 4.46% | Potency [2] | Potency [3]

OC[C@H]1O[C@@H](n2cnc3c(NCc4ccc(O)cc4)ncnc32)[C@H](O)[C@@H]1O
inactive: activation [1] 13.7% | Potency [2] | Potency [3]

O=C(O)c1ccnc(-c2cc(C(=O)NCCc3ccccc3)ccn2)c1
inactive: activation [1] 4.47% | Potency [2] | Potency [3]

C/C(=C\CCC(C)CCO)C(=O)OC1(C)CCC2C(C(=O)O)=COC(OC3OC(CO)C(O)C(O)C3O)C21 (stereo not given)
inactive: activation [1] 4.58% | Potency [2] | Potency [3]

COc1ccc(C2(N(C)C(=O)c3ccc(NC(=O)c4ccco4)cc3)CCOCC2)cc1
inactive: activation [1] -10.7% | Potency [2] | Potency [3]

CC(C)C1=CC2=CCC3[C@](C)(CCC[C@@]3(C)C(=O)O)C2CC1=O (stereo not given in full)
inactive: activation [1] 8.93% | Potency [2] | Potency [3]

OC[C@H]1O[C@@H](OCCc2ccccc2)[C@H](O)[C@@H](O)[C@@H]1O
inactive: activation [1] -2.29% | Potency [2] | Potency [3]

C=C1C[C@]23C[C@H]1CC[C@H]2[C@@]12C=C[C@H](O)[C@@](C)(C(=O)O1)[C@H]2[C@@H]3C(=O)O
inactive: activation [1] -28.2% | Potency [2] | Potency [3]

COC(=O)C1=COC(OC2OC(CO)C(O)C(O)C2O)C2C(C)C(OC(C)=O)C(OC(=O)c3ccccc3)C12 (stereo not given)
inactive: activation [1] -6.87% | Potency [2] | Potency [3]

Cn1nccc1-c1ccccc1Oc1ccc(S(=O)(=O)Nc2nccs2)cc1C#N
inactive: activation [1] 3.67% | Potency [2] | Potency [3]

CCCCC1CCC(c2nc(-c3ccncc3)no2)CC1 (stereo not given)
inactive: activation [1] -6.68% | Potency [2] | Potency [3]

COc1ccc(-n2c(SCC#N)nc3sc4c(c3c2=O)CCCC4)cc1
inactive: activation [1] -16.1% | Potency [2] | Potency [3]

C[C@@H]1O[C@@H](O[C@H]2[C@H](O)[C@@H](O)[C@H](OC3CCC4(C)C5CCC(C)(C(CO)OC6OC(CO)C(O)C(O)C6O)CC5=CCC4C3(C)C)O[C@@H]2CO)[C@H](O)[C@H](O)[C@H]1O (stereo not given in full)
inactive: activation [1] -22.9% | Potency [2] | Potency [3]

C=C1C(=O)OC2CC(C)=C(C(C)CCCO[C@@H]3O[C@H](CO)[C@@H](O)[C@H](O)[C@H]3O)C(O)C12 (stereo not given in full)
inactive: activation [1] -18.3% | Potency [2] | Potency [3]

C/C=C(/C)C(=O)O[C@H]1[C@H](OC(=O)/C(C)=C\C)[C@@]23C(CC1(C)C)[C@]1(CCC4[C@@]5(C)CC[C@H](O[C@@H]6O[C@H](C(=O)O)[C@@H](O)[C@H](O[C@@H]7O[C@H](CO)[C@H](O)[C@H](O)[C@H]7O[C@@H]7O[C@@H](C)[C@H](O)[C@@H](O)[C@H]7O[C@@H]7OC[C@@H](O)[C@H](O)[C@H]7O)[C@H]6O[C@@H]6O[C@H](CO)[C@H](O)[C@H](O)[C@H]6O)C(C)(C)C5CC[C@@]4(C)[C@]1(C)C[C@H]2O)O[C@H]3O (stereo not given in full)
inactive: activation [1] -8.93% | activity change, negative = inhibition [2] -1.6% [at 11.2 µM] | activity change, negative = inhibition [3] -5.71% [at 11.2 µM]

CC(C)C[C@H](NC(=O)[C@@H]1O[C@H]1C(=O)O)C(=O)NCCCCN=C(N)N
inactive: activation [1] -8.33% | Potency [2] | Potency [3]

CCCn1cc2c(nc(NC(=O)Nc3ccc(OC)cc3)n3nc(-c4ccco4)nc23)n1
inactive: activation [1] 9.07% | Potency [2] | Potency [3]

From PubChem BioAssay (NCATS)
